Of roughly 8,800 targets only a part is listed; those with a hit were picked by preference. About 0.5% of all pairs of compound and target were hits.
Legend:
Assay in all cases: log2 fold change, soluble protein after heating vs DMSO (PISA); higher = thermal stabilisation; K562 lysate, 10 uM; active = over 0.2 and 3.5 SD of the protein, either way, in both replicates (recomputed)
erlotinib = compound: C#Cc1cccc(Nc2ncnc3cc(OCCOC)c(OCCOC)cc23)c1 [erlotinib]
Outline: (§1)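 Thermal stability, expressed as log-two fold change relative to solvent controls, is given from duplicates. Crude K562 extract in PBS pH 7.4 with 1 mM MgCl2, at 1 mg/mL protein, was treated with 10 μM compound for 30 min and heated in aliquots for 3 min across 48°C-58°C. After pooling, adjustment to 0.5% NP-40 at 4°C and centrifugation at 21,000xg for 90 min, supernatant protein was measured by TMTpro 16plex LC-MS/MS with channel sums equalised.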

[1] = compound: C/C(=N\NC(=O)C1=CC(=CC=C1)S(=O)(=O)N2CCOCC2)/C3=C(C=CC(=C3)Cl)O
Outline: as §1

[2] = compound: C1=CC(=CC=C1C2=NC3=C(N2)C=C(C=C3)C(=O)N)OC4=CC=C(C=C4)Cl
Outline: as §1

[3] = compound: C1=CC2=C(C=CC(=C2)/C=C\3/C(=O)NC(=NCC4=CC=CS4)S3)N=C1
Outline: as §1

[4] = compound: C1=CC2=NC=CN=C2C=C1/C=C/3\C(=O)NC(=O)S3
Outline: as §1

[5] = compound: C1=CC=C(C=C1)C2=NC(=C(N2)C3=CC=NC=C3)C4=CC(=C(C=C4)Cl)O
Outline: as §1

[6] = compound: C1=CC=C2C(=C1)C3=NNC4=CC=CC(=C43)C2=O
Outline: as §1

[7] = compound: C1CCN(C1)C(=O)NC2=CC=CC(=C2)NC3=NC=C(C(=N3)NCCC4=CN=CN4)Br
Outline: as §1

[8] = compound: C1CN(CCC1(CC2=CC=C(C=C2)Cl)N)C3=NC=NC4=C3C=CN4
Outline: as §1

IRAK-1-4 Inhibitor I = compound: C1COCCN1CCN2C3=CC=CC=C3N=C2NC(=O)C4=CC(=CC=C4)[N+](=O)[O-] [IRAK-1-4 Inhibitor I]
Outline: as §1

ibrutinib = compound: C=CC(=O)N1CCC[C@@H](n2nc(-c3ccc(Oc4ccccc4)cc3)c3c(N)ncnc32)C1 [ibrutinib]
Outline: as §1

[9] = compound: CC(=O)c1cnc2ccc(-c3cc(Cl)c(O)c(Cl)c3)nc2c1N[C@H]1CC[C@H](CN(C)C)CC1
Outline: as §1

ralimetinib = compound: CC(C)(C)Cn1c(N)nc2ccc(-c3[nH]c(C(C)(C)C)nc3-c3ccc(F)cc3)nc21 [ralimetinib]
Outline: as §1

[10] = compound: CC(C)(O)CC(=O)NCCn1ccc2ncnc(Nc3ccc(Oc4cccc(C(F)(F)F)c4)c(Cl)c3)c21
Outline: as §1

[11] = compound: CC(C)C1=C2N=C(C=C(N2N=C1)NCC3=CC=CC=C3)NCCCCCCN
Outline: as §1

[12] = compound: CC1=C(C(CC(=O)N1)C2=CC=C(C=C2)C(F)(F)F)C(=O)NC3=C(C=C4C(=C3)C=NN4)F
Outline: as §1

[13] = compound: CC1=C(C2=C(C=C1)C(=O)C3=CC=CC=C3N2CCCN)C
Outline: as §1

[14] = compound: CC1=C(C=C(C=C1)NC(=O)C2=CC(=CC=C2)C(C)(C)C#N)NC3=CC4=C(C=C3)N=CN(C4=O)C
Outline: as §1

[15] = compound: CC1=C(C=C(C=C1)NC(=O)C2=CC(=CC=C2)N(C)C)NC(=O)C3=CC=C(C=C3)O
Outline: as §1

[16] = compound: CC1=CC=C(C=C1)SC2=C3C=C(SC3=CN=C2)C(=O)N
Outline: as §1

Measured: log2 fold change

TRAPPC10 (UniProt P48553)
inactive: erlotinib 0.066 | [1] 0.031 | [2] 0.027 | [3] 0.045 | [4] 0.018 | [5] 0.004 | [6] -0.058 | [7] 0.057 | [8] 0.005 | IRAK-1-4 Inhibitor I 0.013 | ibrutinib -0.006 | [9] -0.004 | ralimetinib 0.025 | [10] -0.03 | [11] 0.027 | [12] 0.002 | [13] -0.029 | [14] 0.019 | [15] 0.02 | [16] -0.004

TUBE1 (UniProt Q9UJT0)
Chain of UniProt Q9UJT0 (Q9UJT0 whole entry, looked up): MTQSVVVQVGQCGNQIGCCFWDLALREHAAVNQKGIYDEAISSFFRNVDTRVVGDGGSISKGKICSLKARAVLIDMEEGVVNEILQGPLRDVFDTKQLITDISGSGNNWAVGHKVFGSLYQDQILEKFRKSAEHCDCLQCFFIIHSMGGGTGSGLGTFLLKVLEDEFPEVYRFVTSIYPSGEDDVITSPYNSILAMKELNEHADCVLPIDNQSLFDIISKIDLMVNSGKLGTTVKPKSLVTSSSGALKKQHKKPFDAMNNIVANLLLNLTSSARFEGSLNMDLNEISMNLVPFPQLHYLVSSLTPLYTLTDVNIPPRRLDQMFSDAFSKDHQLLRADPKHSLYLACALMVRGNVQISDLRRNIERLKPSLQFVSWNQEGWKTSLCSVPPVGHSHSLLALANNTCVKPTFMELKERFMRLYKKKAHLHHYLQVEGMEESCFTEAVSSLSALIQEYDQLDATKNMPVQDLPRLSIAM
inactive: erlotinib 0.051 | [1] -0.267 | [2] 0.095 | [3] -0.059 | [4] -0.063 | [5] -0.078 | [6] -0.033 | [7] -0.113 | [8] 0.047 | IRAK-1-4 Inhibitor I 0.023 | ibrutinib 0.065 | [9] -0.017 | ralimetinib 0.05 | [10] -0.034 | [11] 0.024 | [12] -0.001 | [13] 0.027 | [14] -0.02 | [15] 0.001 | [16] -0.03

TMEM199 (UniProt Q8N511)
active: [13] -0.275
inactive: erlotinib 0.002 | [1] -0.03 | [2] -0.034 | [3] 0.032 | [4] 0.018 | [5] -0.013 | [6] -0.087 | [7] -0.065 | [8] 0.027 | IRAK-1-4 Inhibitor I -0.033 | ibrutinib 0.067 | [9] 0.001 | ralimetinib -0.001 | [10] -0.078 | [11] -0.003 | [12] 0.001 | [14] -0.043 | [15] -0.016 | [16] 0.009

TTI2 (UniProt Q6NXR4)
Chain of UniProt Q6NXR4 (Q6NXR4 whole entry, looked up): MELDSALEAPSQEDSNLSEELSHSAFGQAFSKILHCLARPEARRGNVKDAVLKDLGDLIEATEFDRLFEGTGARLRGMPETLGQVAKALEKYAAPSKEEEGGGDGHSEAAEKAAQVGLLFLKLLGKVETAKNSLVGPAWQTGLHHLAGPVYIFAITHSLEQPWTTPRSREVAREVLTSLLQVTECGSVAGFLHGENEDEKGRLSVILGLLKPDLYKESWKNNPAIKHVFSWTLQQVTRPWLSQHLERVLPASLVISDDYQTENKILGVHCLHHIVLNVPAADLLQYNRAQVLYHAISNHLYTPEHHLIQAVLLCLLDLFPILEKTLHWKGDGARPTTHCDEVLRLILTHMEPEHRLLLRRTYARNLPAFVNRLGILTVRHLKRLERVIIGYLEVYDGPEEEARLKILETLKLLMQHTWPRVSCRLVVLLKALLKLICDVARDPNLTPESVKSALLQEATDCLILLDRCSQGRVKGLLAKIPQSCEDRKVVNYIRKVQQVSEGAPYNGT
inactive: erlotinib -0.003 | [1] 0.037 | [2] 0.023 | [3] 0.047 | [4] 0.013 | [5] 0.012 | [6] -0.015 | [7] -0.028 | [8] 0.007 | IRAK-1-4 Inhibitor I 0.014 | ibrutinib 0.012 | [9] 0.016 | ralimetinib 0.019 | [10] -0.062 | [11] -0.004 | [12] -0.009 | [13] 0.018 | [14] -0.009 | [15] -0.015 | [16] -0.017

TCF12 isoform 3 (UniProt Q99081)
Chain of UniProt Q99081 (Q99081 whole entry, looked up): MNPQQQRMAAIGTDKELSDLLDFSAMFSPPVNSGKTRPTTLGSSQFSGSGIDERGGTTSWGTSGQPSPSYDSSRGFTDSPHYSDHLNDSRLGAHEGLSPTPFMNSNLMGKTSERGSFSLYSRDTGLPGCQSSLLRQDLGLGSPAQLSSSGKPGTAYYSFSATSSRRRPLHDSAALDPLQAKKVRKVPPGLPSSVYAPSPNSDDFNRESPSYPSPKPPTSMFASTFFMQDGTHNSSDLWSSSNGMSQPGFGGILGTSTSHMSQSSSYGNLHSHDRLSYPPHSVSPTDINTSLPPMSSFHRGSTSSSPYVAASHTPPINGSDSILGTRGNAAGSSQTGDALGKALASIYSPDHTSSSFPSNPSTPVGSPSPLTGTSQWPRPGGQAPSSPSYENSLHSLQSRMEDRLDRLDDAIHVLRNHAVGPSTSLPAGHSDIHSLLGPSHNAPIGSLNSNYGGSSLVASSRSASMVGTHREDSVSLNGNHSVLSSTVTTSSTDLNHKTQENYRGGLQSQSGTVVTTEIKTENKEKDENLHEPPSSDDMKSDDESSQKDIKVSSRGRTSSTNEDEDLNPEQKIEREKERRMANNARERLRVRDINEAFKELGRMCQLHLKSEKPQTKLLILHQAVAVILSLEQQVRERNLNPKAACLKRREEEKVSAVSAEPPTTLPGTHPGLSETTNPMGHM
inactive: erlotinib -0.001 | [1] -0.025 | [2] 0.081 | [3] 0.006 | [4] -0.004 | [5] -0.017 | [6] 0.003 | [7] -0.063 | [8] 0.006 | IRAK-1-4 Inhibitor I 0.051 | ibrutinib 0.059 | [9] -0.029 | ralimetinib -0.022 | [10] -0.054 | [11] 0.002 | [12] -0.008 | [13] 0.064 | [14] -0.008 | [15] 0.011 | [16] 0.109

TRAPPC6A isoform 2 (UniProt O75865)
Chain of UniProt O75865 (O75865 whole entry, looked up): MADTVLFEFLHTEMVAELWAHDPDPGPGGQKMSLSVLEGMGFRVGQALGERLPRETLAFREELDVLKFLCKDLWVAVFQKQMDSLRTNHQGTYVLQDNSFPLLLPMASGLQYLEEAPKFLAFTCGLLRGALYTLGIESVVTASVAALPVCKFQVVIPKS
inactive: erlotinib 0.018 | [1] 0.095 | [2] 0.002 | [3] 0.049 | [4] -0.055 | [5] -0.016 | [6] -0.005 | [7] 0.154 | [8] 0.095 | IRAK-1-4 Inhibitor I 0.047 | ibrutinib -0.023 | [9] -0.011 | ralimetinib -0.027 | [10] -0.037 | [11] -0.031 | [12] -0.052 | [13] 0.012 | [14] 0.008 | [15] 0.004 | [16] -0.062

TBRG4 (UniProt Q969Z0)
inactive: erlotinib 0.033 | [1] -0.048 | [2] -0.036 | [3] 0.001 | [4] 0.013 | [5] -0.044 | [6] -0.031 | [7] 0.013 | [8] 0.008 | IRAK-1-4 Inhibitor I -0.009 | ibrutinib 0.014 | [9] 0.025 | ralimetinib 0.002 | [10] -0.023 | [11] -0.011 | [12] 0.001 | [13] 0.062 | [14] -0.041 | [15] 0.044 | [16] -0.023

TTC5 (UniProt Q8N0Z6)
Chain of UniProt Q8N0Z6 (Q8N0Z6 whole entry, looked up): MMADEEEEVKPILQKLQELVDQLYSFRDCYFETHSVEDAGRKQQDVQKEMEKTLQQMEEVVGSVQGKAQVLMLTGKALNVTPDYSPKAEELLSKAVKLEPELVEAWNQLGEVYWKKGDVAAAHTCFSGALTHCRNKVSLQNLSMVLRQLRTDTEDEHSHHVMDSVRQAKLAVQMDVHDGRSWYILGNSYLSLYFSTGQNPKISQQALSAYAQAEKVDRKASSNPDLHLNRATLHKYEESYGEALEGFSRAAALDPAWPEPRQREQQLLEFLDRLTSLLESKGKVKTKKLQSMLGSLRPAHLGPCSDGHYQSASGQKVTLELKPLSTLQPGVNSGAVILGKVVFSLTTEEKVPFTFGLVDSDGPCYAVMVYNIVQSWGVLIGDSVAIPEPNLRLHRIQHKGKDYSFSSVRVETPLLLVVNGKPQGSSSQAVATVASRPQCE
inactive: erlotinib -0.015 | [1] -0.089 | [2] -0.014 | [3] -0.034 | [4] 0.041 | [5] 0.022 | [6] 0.016 | [7] 0.017 | [8] 0.033 | IRAK-1-4 Inhibitor I -0.008 | ibrutinib 0.019 | [9] 0.007 | ralimetinib 0.017 | [10] 0.001 | [11] 0.042 | [12] -0.089 | [13] -0.01 | [14] 0.017 | [15] 0.016 | [16] -0.001

TJP1 isoform 2 (UniProt Q07157)
inactive: erlotinib -0.002 | [1] 0 | [2] 0.037 | [3] -0.007 | [4] -0.082 | [5] -0.018 | [6] -0.041 | [7] -0.075 | [8] 0.039 | IRAK-1-4 Inhibitor I 0.015 | ibrutinib 0.019 | [9] -0.001 | ralimetinib -0.007 | [10] -0.041 | [11] 0.036 | [12] 0.002 | [13] -0.025 | [14] 0.015 | [15] 0.016 | [16] -0.014

TTLL12 (UniProt Q14166)
Chain of UniProt Q14166 (Q14166 whole entry, looked up): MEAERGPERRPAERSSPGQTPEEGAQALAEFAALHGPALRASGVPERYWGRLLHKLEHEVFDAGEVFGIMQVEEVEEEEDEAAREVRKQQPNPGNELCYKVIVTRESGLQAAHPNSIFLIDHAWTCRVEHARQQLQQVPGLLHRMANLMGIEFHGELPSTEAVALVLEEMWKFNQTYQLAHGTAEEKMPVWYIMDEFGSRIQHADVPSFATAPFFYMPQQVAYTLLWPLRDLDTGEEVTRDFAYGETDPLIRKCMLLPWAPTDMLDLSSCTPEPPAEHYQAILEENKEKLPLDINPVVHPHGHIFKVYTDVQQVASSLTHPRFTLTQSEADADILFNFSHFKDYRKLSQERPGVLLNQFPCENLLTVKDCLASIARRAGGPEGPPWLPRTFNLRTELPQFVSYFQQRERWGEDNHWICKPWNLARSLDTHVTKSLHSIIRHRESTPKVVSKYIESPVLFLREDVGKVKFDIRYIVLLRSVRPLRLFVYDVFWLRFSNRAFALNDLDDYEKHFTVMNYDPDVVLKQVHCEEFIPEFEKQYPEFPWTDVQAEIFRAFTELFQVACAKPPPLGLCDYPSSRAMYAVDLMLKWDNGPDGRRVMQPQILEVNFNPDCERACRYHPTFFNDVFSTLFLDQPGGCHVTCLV
inactive: erlotinib 0.006 | [1] 0.049 | [2] -0.047 | [3] 0.036 | [4] 0.027 | [5] 0.005 | [6] -0.023 | [7] 0 | [8] 0.021 | IRAK-1-4 Inhibitor I -0.016 | ibrutinib -0.018 | [9] 0.003 | ralimetinib 0.026 | [10] 0.005 | [11] 0.044 | [12] -0.026 | [13] -0.032 | [14] -0.008 | [15] 0.031 | [16] 0.012

TRIM11 (UniProt Q96F44)
inactive: erlotinib 0.005 | [1] -0.012 | [2] -0.008 | [3] -0.002 | [4] 0.012 | [5] -0.018 | [6] -0.032 | [7] -0.046 | [8] 0.002 | IRAK-1-4 Inhibitor I 0.043 | ibrutinib 0.008 | [9] 0.05 | ralimetinib -0.009 | [10] -0.049 | [11] -0.011 | [12] -0.067 | [13] -0.04 | [14] 0.005 | [15] -0.014 | [16] 0.036

UBR1 (UniProt Q8IWV7)
inactive: erlotinib 0.01 | [1] 0.058 | [2] -0.055 | [3] -0.002 | [4] 0.026 | [5] 0.015 | [6] -0.016 | [7] -0.047 | [8] 0.008 | IRAK-1-4 Inhibitor I 0.002 | ibrutinib 0.007 | [9] 0.005 | ralimetinib 0.015 | [10] -0.044 | [11] -0.014 | [12] -0.011 | [13] 0.004 | [14] -0.004 | [15] -0.03 | [16] -0.008

TBK1 (UniProt Q9UHD2)
inactive: erlotinib -0.005 | [1] -0.066 | [2] -0.03 | [3] 0.006 | [4] -0.067 | [5] 0.023 | [6] 0.238 | [7] 0.214 | [8] -0.047 | IRAK-1-4 Inhibitor I 0.082 | ibrutinib -0.02 | [9] 0.159 | ralimetinib -0.007 | [10] -0.035 | [11] 0.047 | [12] 0.015 | [13] -0.016 | [14] -0.034 | [15] 0.032 | [16] -0.013

TEX30 (UniProt Q5JUR7)
Chain of UniProt Q5JUR7 (Q5JUR7 whole entry, looked up): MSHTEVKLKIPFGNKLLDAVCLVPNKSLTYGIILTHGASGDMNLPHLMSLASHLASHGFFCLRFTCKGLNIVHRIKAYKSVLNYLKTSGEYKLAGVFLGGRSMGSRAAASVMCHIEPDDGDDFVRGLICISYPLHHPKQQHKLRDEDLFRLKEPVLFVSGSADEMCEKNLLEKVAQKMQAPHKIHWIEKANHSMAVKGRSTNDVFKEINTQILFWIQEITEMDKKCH
inactive: erlotinib -0.012 | [1] -0.106 | [2] -0.112 | [3] 0.03 | [4] 0.046 | [5] -0.009 | [6] -0.065 | [7] -0.034 | [8] -0.007 | IRAK-1-4 Inhibitor I -0.031 | ibrutinib 0.17 | [9] 0.003 | ralimetinib 0.047 | [10] -0.053 | [11] -0.045 | [12] -0.033 | [13] 0.016 | [14] -0.027 | [15] 0.019 | [16] 0.019

TNIK isoform 4 (UniProt Q9UKE5)
Chain of UniProt Q9UKE5 (Q9UKE5 whole entry, looked up): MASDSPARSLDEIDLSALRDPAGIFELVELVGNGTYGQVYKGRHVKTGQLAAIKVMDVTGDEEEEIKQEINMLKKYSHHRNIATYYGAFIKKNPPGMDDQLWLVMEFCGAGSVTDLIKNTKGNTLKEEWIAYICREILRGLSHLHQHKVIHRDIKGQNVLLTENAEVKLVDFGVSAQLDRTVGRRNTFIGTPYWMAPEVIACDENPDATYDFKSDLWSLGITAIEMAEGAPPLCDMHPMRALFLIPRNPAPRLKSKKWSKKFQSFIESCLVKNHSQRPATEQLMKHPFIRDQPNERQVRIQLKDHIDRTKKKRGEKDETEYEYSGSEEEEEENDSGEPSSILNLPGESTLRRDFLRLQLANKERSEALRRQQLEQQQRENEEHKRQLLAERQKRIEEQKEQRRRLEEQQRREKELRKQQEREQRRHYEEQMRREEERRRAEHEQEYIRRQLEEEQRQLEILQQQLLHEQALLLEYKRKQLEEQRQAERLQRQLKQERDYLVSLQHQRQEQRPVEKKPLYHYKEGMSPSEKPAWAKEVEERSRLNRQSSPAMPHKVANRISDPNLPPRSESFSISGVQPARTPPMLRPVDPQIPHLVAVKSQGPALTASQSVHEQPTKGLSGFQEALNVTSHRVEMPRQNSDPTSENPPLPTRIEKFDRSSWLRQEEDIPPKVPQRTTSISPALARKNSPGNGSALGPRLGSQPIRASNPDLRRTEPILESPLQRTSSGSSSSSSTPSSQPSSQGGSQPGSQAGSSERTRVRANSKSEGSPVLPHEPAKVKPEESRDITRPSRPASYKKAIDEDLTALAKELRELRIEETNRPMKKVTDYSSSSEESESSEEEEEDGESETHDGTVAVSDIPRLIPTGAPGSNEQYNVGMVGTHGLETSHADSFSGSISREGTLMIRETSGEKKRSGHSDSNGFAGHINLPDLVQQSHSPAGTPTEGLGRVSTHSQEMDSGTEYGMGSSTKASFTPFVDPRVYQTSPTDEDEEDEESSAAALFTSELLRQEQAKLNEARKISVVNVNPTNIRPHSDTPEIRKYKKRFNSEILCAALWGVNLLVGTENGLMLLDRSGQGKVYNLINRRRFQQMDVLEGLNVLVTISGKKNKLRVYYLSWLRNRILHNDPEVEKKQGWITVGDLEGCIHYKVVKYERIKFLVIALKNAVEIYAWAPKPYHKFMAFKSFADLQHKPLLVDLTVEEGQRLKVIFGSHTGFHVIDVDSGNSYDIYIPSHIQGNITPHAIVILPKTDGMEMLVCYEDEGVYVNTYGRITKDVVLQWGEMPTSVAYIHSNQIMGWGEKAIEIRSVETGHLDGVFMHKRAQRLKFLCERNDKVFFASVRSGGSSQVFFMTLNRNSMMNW
active: [9] 0.374
inactive: erlotinib -0.015 | [1] -0.037 | [2] -0.035 | [3] 0.119 | [4] 0.003 | [5] 0.125 | [6] 0.244 | [7] 0.113 | [8] -0.031 | IRAK-1-4 Inhibitor I -0.019 | ibrutinib 0.008 | ralimetinib -0.024 | [10] -0.005 | [11] 0.046 | [12] -0.013 | [13] -0.019 | [14] 0.186 | [15] -0.012 | [16] -0.068

TCP11L1 (UniProt Q9NUJ3)
Chain of UniProt Q9NUJ3 (Q9NUJ3 whole entry, looked up): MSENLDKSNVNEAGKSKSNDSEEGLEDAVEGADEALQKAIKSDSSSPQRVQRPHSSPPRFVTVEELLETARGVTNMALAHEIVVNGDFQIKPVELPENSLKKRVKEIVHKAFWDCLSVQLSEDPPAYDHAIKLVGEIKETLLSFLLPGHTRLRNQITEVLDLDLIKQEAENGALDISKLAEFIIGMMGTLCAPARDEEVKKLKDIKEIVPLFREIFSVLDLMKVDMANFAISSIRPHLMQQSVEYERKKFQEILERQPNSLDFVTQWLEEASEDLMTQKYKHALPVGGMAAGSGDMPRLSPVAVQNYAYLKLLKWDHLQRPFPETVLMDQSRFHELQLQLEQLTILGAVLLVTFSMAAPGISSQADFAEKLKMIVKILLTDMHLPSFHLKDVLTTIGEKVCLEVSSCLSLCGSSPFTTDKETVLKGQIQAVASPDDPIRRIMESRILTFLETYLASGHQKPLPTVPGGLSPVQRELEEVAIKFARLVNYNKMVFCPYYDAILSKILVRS
inactive: erlotinib 0.082 | [1] 0.032 | [2] 0.032 | [3] 0.033 | [4] -0.053 | [5] 0.075 | [6] -0.069 | [7] -0.005 | [8] 0.094 | IRAK-1-4 Inhibitor I 0.001 | ibrutinib 0.026 | [9] -0.033 | ralimetinib -0.093 | [10] -0.061 | [11] -0.045 | [12] -0.032 | [13] -0.052 | [14] -0.008 | [15] 0.02 | [16] -0.008

From the supplement of paper PMC10849652
